Source: PubChem
IDE exosite FP – insulin-degrading enzyme (human) exo-site inhibition | P14735 | AID 1259349 | hit rate 6.3% among 17,000 | z-score at 20 µM | purified IDE, FL-6b probe fluorescence polarization; active compounds read low;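 active means z-score of -3 or lower, meaning strong loss of probe binding signal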;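 further: His-tagged human IDE residues 42-1019 made in E. coli with 30 nM FL-6b probe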
Target sequence (P14735 42-1019 limits assumed): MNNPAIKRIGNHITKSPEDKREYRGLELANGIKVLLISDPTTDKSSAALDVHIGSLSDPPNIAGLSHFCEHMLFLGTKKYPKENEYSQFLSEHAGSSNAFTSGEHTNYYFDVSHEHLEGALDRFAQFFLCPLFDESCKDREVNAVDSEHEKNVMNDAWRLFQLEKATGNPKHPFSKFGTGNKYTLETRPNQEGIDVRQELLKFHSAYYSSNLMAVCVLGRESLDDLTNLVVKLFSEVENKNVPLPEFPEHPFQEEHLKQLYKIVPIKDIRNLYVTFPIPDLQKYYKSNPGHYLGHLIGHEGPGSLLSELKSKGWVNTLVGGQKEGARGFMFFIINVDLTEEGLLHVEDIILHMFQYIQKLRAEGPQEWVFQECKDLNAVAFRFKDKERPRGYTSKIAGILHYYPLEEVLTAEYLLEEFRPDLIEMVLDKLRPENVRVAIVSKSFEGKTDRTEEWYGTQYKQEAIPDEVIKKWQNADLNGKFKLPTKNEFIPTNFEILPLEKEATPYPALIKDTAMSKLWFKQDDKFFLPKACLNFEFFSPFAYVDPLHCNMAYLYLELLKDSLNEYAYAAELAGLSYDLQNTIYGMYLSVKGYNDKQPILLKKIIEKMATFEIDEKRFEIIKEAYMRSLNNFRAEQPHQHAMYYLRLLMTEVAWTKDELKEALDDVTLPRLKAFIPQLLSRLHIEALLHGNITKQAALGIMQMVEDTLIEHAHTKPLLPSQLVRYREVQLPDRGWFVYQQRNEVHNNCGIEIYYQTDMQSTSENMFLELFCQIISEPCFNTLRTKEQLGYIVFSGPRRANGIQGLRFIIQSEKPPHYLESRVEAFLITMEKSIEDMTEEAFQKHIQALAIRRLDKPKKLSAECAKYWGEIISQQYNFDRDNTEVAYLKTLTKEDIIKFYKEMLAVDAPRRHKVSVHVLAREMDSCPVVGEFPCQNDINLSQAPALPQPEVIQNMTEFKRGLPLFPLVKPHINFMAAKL
Of the large screens only hits and unclear results are named; the others gave an inactive call; ! = not confirmed by another sample. Many of the other results were omitted from the sample, so hits are more common in it than they were.

COc1ccccc1C#Cc1ccc([C@@H]2[C@H](C#N)N(C(=O)C3CCC3)[C@H]2CO)cc1	IDE exosite FP -7.12
Cc1cccc(-c2ccc([C@@H]3[C@@H](CO)N4CCCCN(CCC(F)(F)F)C[C@H]34)cc2)c1	none
CCC(=O)N1[C@H](CNC(=O)COC)[C@H](c2ccc(-c3ccccc3)cc2)[C@@H]1CO	none
CCS(=O)(=O)N1CCCCN2[C@H](C1)[C@@H](c1ccc(-c3ccc(C#N)cc3)cc1)[C@@H]2CO	none
O=C(Nc1ccccc1F)N1CCCCN2[C@H](C1)[C@@H](c1ccc(-c3cccnc3)cc1)[C@@H]2CO	none
COCCN(C[C@H]1[C@H](c2ccccc2)[C@@H](CO)N1C(C)=O)C(=O)c1ccncc1	none
O=C(Cc1ccccc1)N1CC(=O)N2[C@@H](CO)[C@H](c3ccc(C#Cc4ccccc4)cc3)[C@@H]2C1	none
COc1cccc(CN2CC3(C2)[C@H](c2ccccc2)[C@@H](CO)N3Cc2ccccc2OC)c1	none
O=C(C1CCOCC1)N1CC(=O)N2[C@@H](CO)[C@H](c3ccc(C#Cc4cccc(F)c4)cc3)[C@@H]2C1	IDE exosite FP -6.6
COc1ccc2c3c([nH]c2c1)[C@H](CO)N(C)CC31CCN(C(=O)c2ccccc2F)CC1	none
COc1cccc(S(=O)(=O)Nc2ccc3c(c2)C(=O)N(C)[C@H]2CC[C@H](CC(=O)NCC4CCCCC4)O[C@@H]2CO3)c1	none
C/C=C/c1ccc([C@H]2[C@@H](CO)N3C(=O)CN(C(=O)Nc4ccc(F)cc4)C[C@@H]23)cc1	none
Cc1ccccc1-c1ccccc1[C@H]1[C@@H](CO)N(C(=O)c2cccc(F)c2)[C@H]1C#N	none
Cc1cccc(-c2ccc([C@H]3[C@@H](CO)N4CCCCN(CCC(F)(F)F)C[C@H]34)cc2)c1	IDE exosite FP -3.62
O=C([C@H]1[C@H](CO)[C@H]2Cn3c(cccc3=O)[C@@H]1N2)N1CCc2ccccc2C1	none
COc1cccc(NC(=O)N2CC(=O)N3[C@@H](CO)[C@@H](c4ccc(Br)cc4)[C@@H]3C2)c1	none
COc1ccc2c3c([nH]c2c1)[C@H](CO)N(CC1CC1)CC31CCN(C(=O)Nc2cccc(F)c2)CC1	none
COc1cccc(C(=O)Nc2ccc3c(c2)C(=O)N(C)[C@@H]2CC[C@H](CC(=O)N[C@@H](C)c4ccccc4)O[C@@H]2CO3)c1	none
Cc1ccccc1-c1ccc([C@H]2[C@@H](CO)N3CCCCN(C(=O)NC4CCCC4)C[C@H]23)cc1	IDE exosite FP -17
CN1CCCCN2[C@H](CO)[C@H](c3ccc(-c4ccccc4)cc3)[C@H]2C1	none
COc1ccc2c3c([nH]c2c1)[C@H](CO)N(C(=O)c1cnccn1)CC31CN(S(=O)(=O)c2ccccc2)C1	none
CN(C)CC#Cc1ccc([C@@H]2[C@H](CO)N3CCCCN(C(=O)C4CCC4)C[C@@H]23)cc1	none
N#C[C@@H]1[C@H](c2ccc(C#Cc3cccc(F)c3)cc2)[C@H](CO)N1C(=O)C1CCOCC1	none
CCC(=O)N1CCCCN2[C@H](C1)[C@@H](c1ccc(C#Cc3ccccc3)cc1)[C@@H]2CO	none
COc1cccc(CNC(=O)C[C@@H]2CC[C@H]3[C@H](COc4ccc(NS(=O)(=O)c5ccccc5F)cc4C(=O)N3C)O2)c1	none
O=C(Nc1ccc(F)cc1)N1CC(=O)N2[C@H](CO)[C@H](c3ccc(C4=CCCC4)cc3)[C@H]2C1	none
CO[C@@H](CN(C)C(=O)C1CCOCC1)[C@H](C)CN(C(=O)Nc1ccc(C(F)(F)F)cc1)[C@@H](C)CO	none
CN(C)C(=O)c1ccc(-c2ccc3c(c2)[C@H]2[C@H](CCN2C(=O)C2CCCC2)[C@@H](CO)N3C)cc1	none
Cc1ccccc1S(=O)(=O)N1CC(=O)N2[C@H](C1)[C@H](c1ccc(C#CCC3CCCC3)cc1)[C@@H]2CO	none
Cc1cccc(-c2ccc([C@H]3[C@@H](CO)N4CCCCN(S(=O)(=O)c5ccccc5C)C[C@@H]34)cc2)c1	none
O=C1N[C@H](c2ccccc2)COCc2cn(nn2)CC[C@@H]1Cc1ccc(C(F)(F)F)cc1	none
Cc1ccccc1-c1ccc(C2[C@@H]3CN(Cc4ccc5c(c4)OCO5)C[C@H]2N3)cc1 (stereo not given in full)	IDE exosite FP -4.3!
COc1ccc(-c2ccc([C@@H]3[C@H]4CNCC(=O)N4[C@H]3CO)cc2)cc1	none
CC(C)[C@H]1C(=O)N[C@@H](c2ccc(F)cc2)CC=CC[C@H](C)Oc2ccccc2C(=O)N1C (mixture of isomers)	none
C[C@H]1CN([C@@H](C)CO)C(=O)c2ccccc2-c2ccccc2CO[C@H]1CN(C)C(=O)Nc1cccc(Cl)c1Cl	none
C/C=C/c1ccc([C@H]2[C@H]3CN(C(=O)Nc4ccc(OC)cc4)CC(=O)N3[C@H]2CO)cc1	IDE exosite FP -5.1
COc1ccc2c3c([nH]c2c1)[C@H](CO)N(Cc1ccccc1)CC31CCN(C(=O)NC(C)C)CC1	none
N#C[C@@H]1[C@@H](c2ccc(C#Cc3ccccc3F)cc2)[C@@H](CO)N1C(=O)C1CCCCC1	none
N#Cc1cccc(-c2ccc([C@@H]3[C@@H](CO)N4CCCCN(C(=O)Nc5ccccc5)C[C@@H]34)cc2)c1	none
Cc1noc(C)c1S(=O)(=O)Nc1ccc2c(c1)CC(=O)N([C@H](C)CO)C[C@H](C)[C@H](CN(C)Cc1ccc(Oc3ccccc3)cc1)O2	none
COc1ccc(CNC(=O)C[C@@H]2C=C[C@H](NC(=O)c3cccc(F)c3)[C@H](CO)O2)cc1	none
COc1cccc(-c2ccc([C@@H]3[C@@H](CO)N4C(=O)CN(C(=O)NC(C)C)C[C@@H]34)cc2)c1	IDE exosite FP -14
CN1CCCCN2[C@H](CO)[C@H](c3ccc(/C=C/c4ccccc4)cc3)[C@H]2C1	none
O=S(=O)(c1ccccc1F)N1CCCCN2[C@@H](CO)[C@@H](c3ccc(-c4cccnc4)cc3)[C@@H]2C1	IDE exosite FP -12.8
NCC[C@@H]1CC[C@@H](NS(=O)(=O)c2ccc(Cl)cc2)[C@@H](CO)O1	none
COc1ccc(-c2ccc([C@H]3[C@H]4CN(C(=O)C5CCCC5)CC(=O)N4[C@H]3CO)cc2)cc1	none
COCC(=O)N1CC(=O)N2[C@H](CO)[C@@H](c3ccc(C#Cc4cccc(OC)c4)cc3)[C@H]2C1	none
CO[C@H]1CC[C@H]2CCOc3ccc(C#N)cc3C(=O)N(C)CC3(CCCCC3)CC(=O)N(C)C[C@H]1O2	none
CCC(=O)N1CCCCN2[C@H](CO)[C@@H](c3ccc(C#Cc4ccccc4)cc3)[C@H]2C1	IDE exosite FP -3.9
CCC(=O)NC[C@H]1N[C@H](CO)[C@@H]1c1ccc(-c2ccccc2F)cc1	none
CCCC#Cc1ccc([C@H]2[C@@H](CO)N3C(=O)CN(S(=O)(=O)Cc4ccccc4)C[C@@H]23)cc1	none
COCC(=O)Nc1ccc2c(c1)C(=O)N(C)C[C@@H](OC)[C@H](C)CN(C(=O)c1ccncc1)[C@H](C)CO2	none
COc1ccccc1-c1ccc([C@@H]2[C@H](C#N)N(C(=O)CN(C)C)[C@H]2CO)cc1	IDE exosite FP -5.05
Cc1ccc(-c2ccc([C@@H]3[C@@H](CO)N4C(=O)CN(C(=O)NC(C)C)C[C@H]34)cc2)cc1	none
CC[C@H]1C/C=C\C[C@H](CC)NC(=O)[C@H](C)CC(=O)N1	none
COc1ccc(C(=O)N2C[C@@H]3[C@H](c4ccccc42)[C@H](CO)N3C(=O)Cc2ccccn2)cc1	none
O=C(C1CCOCC1)N1CC(=O)N2[C@H](CO)[C@H](c3ccc(C#Cc4cccc(F)c4)cc3)[C@@H]2C1	IDE exosite FP -8.2
CC(=O)NC[C@H]1[C@@H](c2ccc(-c3cccnc3)cc2)[C@H](CO)N1C(=O)C1CC1	none
